High-throughput results (PubChem BioAssay)
A selection: hits, their analogues and other compounds. The true share with any hit is near 4.2%.
ALOX15 inhib: qHTS Assay for Inhibitors of 15-hLO (15-human lipoxygenase); 74,000 tested, 1.4% active; Potency, µM (highest dose often 57.1 µM), for the others: at the highest dose activity change, negative = inhibition, hits mostly inhibitors; purified 15hLO-1, xylenol orange hydroperoxide absorbance; Polyunsaturated fatty acid lipoxygenase ALOX15 (Homo sapiens), P16050; note: potency is the fitted concentration of half-maximal effect; % is set by controls: 0 for no effect and ±100 for the full control effect; nearly all actives have a fitted effect of over 55% in size
Target sequence (P16050 whole entry, looked up): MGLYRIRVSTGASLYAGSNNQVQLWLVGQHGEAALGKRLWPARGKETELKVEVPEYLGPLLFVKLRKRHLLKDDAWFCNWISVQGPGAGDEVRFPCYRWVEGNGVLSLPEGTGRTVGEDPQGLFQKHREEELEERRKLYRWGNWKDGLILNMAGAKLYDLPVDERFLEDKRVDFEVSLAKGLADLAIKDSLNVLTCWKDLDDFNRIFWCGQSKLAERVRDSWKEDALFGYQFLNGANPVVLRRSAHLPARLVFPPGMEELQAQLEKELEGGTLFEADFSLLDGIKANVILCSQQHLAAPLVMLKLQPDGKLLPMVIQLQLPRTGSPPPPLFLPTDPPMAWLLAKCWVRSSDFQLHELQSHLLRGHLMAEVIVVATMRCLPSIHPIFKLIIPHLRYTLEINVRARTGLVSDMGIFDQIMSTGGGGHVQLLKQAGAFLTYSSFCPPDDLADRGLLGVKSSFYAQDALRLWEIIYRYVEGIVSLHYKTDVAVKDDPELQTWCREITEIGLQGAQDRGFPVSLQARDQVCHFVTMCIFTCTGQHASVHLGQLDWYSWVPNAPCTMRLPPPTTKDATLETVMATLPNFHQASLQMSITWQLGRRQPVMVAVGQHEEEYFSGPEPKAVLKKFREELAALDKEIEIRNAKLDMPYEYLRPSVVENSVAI
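Purified human 15hLO-1 (40 nM) in 25 mM Hepes pH 7.5, 0.01% Triton X-100, preincubated 15 min RT with compound, then 50 uM arachidonic acid for 6 min. Hydroperoxide read by ferrous/xylenol orange, 30 min; 573/405 nm absorbance ratio gave progress.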
Tau fil binding: qHTS Assay for Tau Filament Binding; 71,000 tested, 2% active; Potency, µM (highest dose often 57.1 µM), without a hit: top-dose activity change, negative = inhibition; Microtubule-associated protein tau (Homo sapiens), P10636; recombinant tau filaments, thioflavin S fluorescence, 15 h; filaments grown with octadecylsulfate alongside compound;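 note: potency is the fitted concentration of half-maximal effect; % is set by controls: 0 for no effect and ±100 for the full control effect; actives lower thioflavin S fluorescence by blocking filaments or displacing dye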
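Recombinant tau protein (human, 1 uM final) plus 30 uM ODS in HEPES pH 7.4 with NaCl, DTT and thioflavine S. Compound present from the start; fluorescence at 510 nm after 15 h, 37 C.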
ERK AVP block: qHTS Assay for Inhibitors of the ERK Signaling Pathway using a Homogeneous Screening Assay; HEK293-V1b, vasopressin-stimulated pERK AlphaScreen; Potency, µM (highest dose often 57.5 µM), for the others: at the top dose activity, negative = inhibition, hits mostly inhibitors; 72,000 tested, 0.99% active; AID 995, 2007; note: potency is the fitted concentration of half-maximal effect; % is set by controls: 0 for no effect and ±100 for the full control effect; nearly all actives have a fitted effect of over 55% in size
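V1b-HEK293 cells; cpd 30 min 37C; 25 nM vasopressin 5 min; lyse 10 min; AlphaScreen beads 5 hr RT. Normalized to DMSO basal and 25 nM vasopressin; AC50 by Hill fit.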
Hsp90 Hop PPI: qHTS Assay for Disrupters of an Hsp90 Co-Chaperone Interaction; Hsp90 C-terminal peptide / TPR2A (Hop) interaction, human; AlphaScreen TPR2A-His6 binding biotin-Hsp90 C-terminal peptide; Potency, µM (series often up to 57 µM), without a hit: top-dose activity change, negative = inhibition; 71,000 tested, 0.44% active; active = well fitted curve in either direction with a large enough effect; inconclusive = small, poorly fitted or top-dose-only effect, or another doubt; note: potency is the fitted concentration of half-maximal effect; % is set by controls: 0 for no effect and ±100 for the full control effect
TsaE inh: qHTS Assay for Inhibitors of YjeE; purified YjeE enzyme, qHTS inhibition assay; tRNA threonylcarbamoyladenosine biosynthesis protein TsaE (Escherichia coli (strain …; 71,000 tested, 0.05% active; Potency, µM
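Fluorescence polarization of a BODIPY Texas Red–ADP probe (2 uM) bound to purified YjeE (10 uM) was read after 15 min room-temperature incubation with compounds. Loss of polarization marks inhibitors; ADP serves as titrated control.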
DNA Pol III inh: qHTS Assay for Inhibitors of DNA Polymerase III Holoenzyme System; reconstituted DNA polymerase III holoenzyme replication, biochemical; 71,000 tested, 0.25% active; Potency, µM (titrated, usually from 57.1 µM), for the others: at the top dose activity change, negative = inhibition; AID 603, 2007; note: potency is the fitted concentration of half-maximal effect; % is set by controls: 0 for no effect and ±100 for the full control effect
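Reconstituted *E. coli* holoenzyme (0.35 nM Pol III, 1 nM beta, 154 nM SSB, 2 nM primase) was preincubated with compound for 15 min at RT. Synthesis on 1.4 nM ssM13Gori ran 35 min, then was stopped with PicoGreen/EDTA and read as dsDNA fluorescence.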
Active calls of the source: *; [ ] = dose if it differs, or a comment. Unless noted, calls come from the whole dose curve; as a rule, active = well fitted curve in the direction sought with a large enough effect; inconclusive = small, poorly fitted or top-dose-only effect, or another doubt; inactive = no such curve, though single readings can be large; an effect the other way counts as inactive or inconclusive.

`O=C(NC1CCCCC1)N1CCN(Cc2nc3ccccc3c(=O)[nH]2)CC1` gave ALOX15 inhib 6%, Tau fil binding 7%, ERK AVP block -1%, Hsp90 Hop PPI -1%, TsaE inh inactive and DNA Pol III inh 1%.
For N#CCCN1CCN(C(=S)c2ccc(-c3cccc(Cl)c3)o2)CC1 the results were ALOX15 inhib -14%, Tau fil binding 4µM*, ERK AVP block inconclusive, Hsp90 Hop PPI inconclusive, TsaE inh inactive and DNA Pol III inh 11%.
`CC(=O)C(Sc1nc(N2CCOCC2)nc(N2CCOCC2)n1)C(=O)Nc1ccccc1` (stereo not drawn) gave ALOX15 inhib 16µM*, Tau fil binding 23%, ERK AVP block -20%, Hsp90 Hop PPI -6%, TsaE inh inactive and DNA Pol III inh -5%.
Screening CC/C(C)=N/O returned ALOX15 inhib -3%, Tau fil binding 12%, ERK AVP block 13%, Hsp90 Hop PPI -6%, TsaE inh inactive and DNA Pol III inh 1%.
`COc1cc2c(cc1OC)C(/C(C#N)=N\O)=NC(C)(C)C2` gave ALOX15 inhib 0%, Tau fil binding -12%, ERK AVP block -22%, Hsp90 Hop PPI -2%, TsaE inh inactive and DNA Pol III inh -3%.
O=C(Nc1ccc(S(=O)(=O)N2CCCC2)cc1)c1ccc(CN2CCOCC2)cc1 was read as ALOX15 inhib inconclusive, Tau fil binding 2%, ERK AVP block 10µM*, Hsp90 Hop PPI -3%, TsaE inh inactive and DNA Pol III inh -1%.
`O=C(c1ccccc1)c1ccc(OCC(O)CN2CCCCC2)cc1` (stereo not drawn) gave ALOX15 inhib -1%, Tau fil binding 6%, ERK AVP block -5%, Hsp90 Hop PPI -3%, TsaE inh inactive and DNA Pol III inh -11%.
NCCCCCCNS(=O)(=O)c1cccc2c(Cl)cccc12 was read as ALOX15 inhib 2%, Tau fil binding 41%, ERK AVP block 13%, Hsp90 Hop PPI -1%, TsaE inh inactive and DNA Pol III inh 5%.
For Cc1ccc(-c2cc(-c3ccccc3)c(C#N)c(N)n2)o1 the results were ALOX15 inhib inconclusive, Tau fil binding 3.2µM*, ERK AVP block 27%, Hsp90 Hop PPI inconclusive, TsaE inh inactive and DNA Pol III inh -4%.
O=C(O)[C@H]1O[C@H]1C(=O)O was read as ALOX15 inhib -4%[11.4 µM], Tau fil binding 7%[11.4 µM], ERK AVP block 8%[11.5 µM], Hsp90 Hop PPI 0%[11 µM], TsaE inh inactive and DNA Pol III inh -8%[11.4 µM].
O=C(Nc1ccc(O)cc1)C1CC=CCC1 (stereo not drawn) was read as ALOX15 inhib inconclusive, Tau fil binding 13µM*, ERK AVP block 3%, Hsp90 Hop PPI inconclusive, TsaE inh inconclusive and DNA Pol III inh -5%.
Screening C=Cc1c(C)c2cc3nc(cc4[nH]c(cc5nc(cc1[nH]2)C(C)=C5CCC(=O)O)c(CCC(=O)OC)c4C)[C@@]1(C)C3=CC=C(C(=O)OC)[C@H]1C(=O)OC (tested in a mixture with another compound) returned ALOX15 inhib -14%[25.6 µM], Tau fil binding 1.6µM*, ERK AVP block inactive, Hsp90 Hop PPI 0.25µM*, TsaE inh inactive and DNA Pol III inh 1%[25.6 µM].
CN(Cc1ccccc1)c1nc2c(c(=O)n(C)c(=O)n2C)n1CCCc1ccccc1 was read as ALOX15 inhib -28%, Tau fil binding 21%, ERK AVP block 20µM*, Hsp90 Hop PPI -9%, TsaE inh inactive and DNA Pol III inh 1%.
Screening O=C1CCSc2cccc3cccc(c23)N1 returned ALOX15 inhib 0%, Tau fil binding 0%, ERK AVP block -27%, Hsp90 Hop PPI -3%, TsaE inh inactive and DNA Pol III inh -2%.
COCCN1C(=O)c2ccccc2C(C(=O)NCCCN2CCCC2=O)C1c1c[nH]c2ccccc12 (stereo not drawn) was read as ALOX15 inhib 25µM*, Tau fil binding -8%, ERK AVP block 7%, Hsp90 Hop PPI -5%, TsaE inh inactive and DNA Pol III inh -3%.
